{
  "source": "the supplement of paper PMC11732987",
  "about": "“Enantioselective OTUD7B fragment discovery through chemoproteomics screening and high-throughput optimisation” (Communications Chemistry, 2025)",
  "experiment_in_all_cases": "log2 ratio of Biotin-Ahx-Ub-VS probe labelling (fragment/DMSO); higher = less target engagement (more negative = stronger competition), active = hit call of the paper (q ≤ 0.05, log2 ratio ≤ -1)",
  "conditions_in_all_cases": "compound concentration: 200 uM; treatment time: 3 h",
  "key": {"[1]": {"target": "T1, USP19 (UniProt O94966)", "T1 sequence (whole entry)": "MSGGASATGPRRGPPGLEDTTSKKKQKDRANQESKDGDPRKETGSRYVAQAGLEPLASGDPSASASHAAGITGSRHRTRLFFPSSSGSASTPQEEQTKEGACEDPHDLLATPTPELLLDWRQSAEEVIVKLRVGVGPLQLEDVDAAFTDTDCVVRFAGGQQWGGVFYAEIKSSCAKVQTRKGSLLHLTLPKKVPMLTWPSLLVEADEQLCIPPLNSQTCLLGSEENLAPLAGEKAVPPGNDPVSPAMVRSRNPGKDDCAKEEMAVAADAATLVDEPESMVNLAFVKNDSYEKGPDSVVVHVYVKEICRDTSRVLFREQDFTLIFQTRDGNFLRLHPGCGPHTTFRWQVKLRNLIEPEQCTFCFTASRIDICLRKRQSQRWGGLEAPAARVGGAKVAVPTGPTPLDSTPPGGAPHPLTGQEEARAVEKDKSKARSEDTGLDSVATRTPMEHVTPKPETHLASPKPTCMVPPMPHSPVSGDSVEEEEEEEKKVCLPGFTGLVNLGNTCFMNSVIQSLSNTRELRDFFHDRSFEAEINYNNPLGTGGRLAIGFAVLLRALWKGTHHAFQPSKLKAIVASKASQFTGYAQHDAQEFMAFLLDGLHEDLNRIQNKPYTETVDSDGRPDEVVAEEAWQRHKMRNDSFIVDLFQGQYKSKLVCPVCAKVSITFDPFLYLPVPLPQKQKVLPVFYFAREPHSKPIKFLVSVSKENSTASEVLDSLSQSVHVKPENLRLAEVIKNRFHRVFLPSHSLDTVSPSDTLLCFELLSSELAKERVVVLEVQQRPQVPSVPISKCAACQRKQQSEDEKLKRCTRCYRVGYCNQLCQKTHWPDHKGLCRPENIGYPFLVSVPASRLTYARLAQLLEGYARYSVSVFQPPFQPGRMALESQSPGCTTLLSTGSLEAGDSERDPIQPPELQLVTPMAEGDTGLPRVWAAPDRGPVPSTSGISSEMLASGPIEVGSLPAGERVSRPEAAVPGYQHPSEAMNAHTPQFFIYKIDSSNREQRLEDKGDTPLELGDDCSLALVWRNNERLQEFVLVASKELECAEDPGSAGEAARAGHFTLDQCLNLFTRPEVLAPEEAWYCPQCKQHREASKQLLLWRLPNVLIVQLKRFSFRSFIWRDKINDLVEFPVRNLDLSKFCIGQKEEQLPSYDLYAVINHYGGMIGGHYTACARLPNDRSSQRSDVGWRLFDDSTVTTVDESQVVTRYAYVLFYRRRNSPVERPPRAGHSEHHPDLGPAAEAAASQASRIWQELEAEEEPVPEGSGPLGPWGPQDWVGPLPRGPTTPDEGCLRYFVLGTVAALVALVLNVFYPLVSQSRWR", "summary_of_the_method": "(§1)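 Triplicate samples of HEK293T lysate, 495 µg each, received fragment at 200 µM or vehicle for 3 h, followed by Biotin-Ahx-Ub-VS (0.5 µM final) for 1 h. After NeutrAvidin enrichment of labelled DUBs and LysC/trypsin digestion, peptides were run by diaPASEF LC-MS/MS. The values are average log2 fragment/vehicle ratios from global-median-normalised Spectronaut label-free quantities, tested by unpaired t-test on proteins having ≥2 unique peptides.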"}, "[2]": {"target": "USP24 (UniProt Q9UPU5)", "sequence (Q9UPU5 whole entry)": "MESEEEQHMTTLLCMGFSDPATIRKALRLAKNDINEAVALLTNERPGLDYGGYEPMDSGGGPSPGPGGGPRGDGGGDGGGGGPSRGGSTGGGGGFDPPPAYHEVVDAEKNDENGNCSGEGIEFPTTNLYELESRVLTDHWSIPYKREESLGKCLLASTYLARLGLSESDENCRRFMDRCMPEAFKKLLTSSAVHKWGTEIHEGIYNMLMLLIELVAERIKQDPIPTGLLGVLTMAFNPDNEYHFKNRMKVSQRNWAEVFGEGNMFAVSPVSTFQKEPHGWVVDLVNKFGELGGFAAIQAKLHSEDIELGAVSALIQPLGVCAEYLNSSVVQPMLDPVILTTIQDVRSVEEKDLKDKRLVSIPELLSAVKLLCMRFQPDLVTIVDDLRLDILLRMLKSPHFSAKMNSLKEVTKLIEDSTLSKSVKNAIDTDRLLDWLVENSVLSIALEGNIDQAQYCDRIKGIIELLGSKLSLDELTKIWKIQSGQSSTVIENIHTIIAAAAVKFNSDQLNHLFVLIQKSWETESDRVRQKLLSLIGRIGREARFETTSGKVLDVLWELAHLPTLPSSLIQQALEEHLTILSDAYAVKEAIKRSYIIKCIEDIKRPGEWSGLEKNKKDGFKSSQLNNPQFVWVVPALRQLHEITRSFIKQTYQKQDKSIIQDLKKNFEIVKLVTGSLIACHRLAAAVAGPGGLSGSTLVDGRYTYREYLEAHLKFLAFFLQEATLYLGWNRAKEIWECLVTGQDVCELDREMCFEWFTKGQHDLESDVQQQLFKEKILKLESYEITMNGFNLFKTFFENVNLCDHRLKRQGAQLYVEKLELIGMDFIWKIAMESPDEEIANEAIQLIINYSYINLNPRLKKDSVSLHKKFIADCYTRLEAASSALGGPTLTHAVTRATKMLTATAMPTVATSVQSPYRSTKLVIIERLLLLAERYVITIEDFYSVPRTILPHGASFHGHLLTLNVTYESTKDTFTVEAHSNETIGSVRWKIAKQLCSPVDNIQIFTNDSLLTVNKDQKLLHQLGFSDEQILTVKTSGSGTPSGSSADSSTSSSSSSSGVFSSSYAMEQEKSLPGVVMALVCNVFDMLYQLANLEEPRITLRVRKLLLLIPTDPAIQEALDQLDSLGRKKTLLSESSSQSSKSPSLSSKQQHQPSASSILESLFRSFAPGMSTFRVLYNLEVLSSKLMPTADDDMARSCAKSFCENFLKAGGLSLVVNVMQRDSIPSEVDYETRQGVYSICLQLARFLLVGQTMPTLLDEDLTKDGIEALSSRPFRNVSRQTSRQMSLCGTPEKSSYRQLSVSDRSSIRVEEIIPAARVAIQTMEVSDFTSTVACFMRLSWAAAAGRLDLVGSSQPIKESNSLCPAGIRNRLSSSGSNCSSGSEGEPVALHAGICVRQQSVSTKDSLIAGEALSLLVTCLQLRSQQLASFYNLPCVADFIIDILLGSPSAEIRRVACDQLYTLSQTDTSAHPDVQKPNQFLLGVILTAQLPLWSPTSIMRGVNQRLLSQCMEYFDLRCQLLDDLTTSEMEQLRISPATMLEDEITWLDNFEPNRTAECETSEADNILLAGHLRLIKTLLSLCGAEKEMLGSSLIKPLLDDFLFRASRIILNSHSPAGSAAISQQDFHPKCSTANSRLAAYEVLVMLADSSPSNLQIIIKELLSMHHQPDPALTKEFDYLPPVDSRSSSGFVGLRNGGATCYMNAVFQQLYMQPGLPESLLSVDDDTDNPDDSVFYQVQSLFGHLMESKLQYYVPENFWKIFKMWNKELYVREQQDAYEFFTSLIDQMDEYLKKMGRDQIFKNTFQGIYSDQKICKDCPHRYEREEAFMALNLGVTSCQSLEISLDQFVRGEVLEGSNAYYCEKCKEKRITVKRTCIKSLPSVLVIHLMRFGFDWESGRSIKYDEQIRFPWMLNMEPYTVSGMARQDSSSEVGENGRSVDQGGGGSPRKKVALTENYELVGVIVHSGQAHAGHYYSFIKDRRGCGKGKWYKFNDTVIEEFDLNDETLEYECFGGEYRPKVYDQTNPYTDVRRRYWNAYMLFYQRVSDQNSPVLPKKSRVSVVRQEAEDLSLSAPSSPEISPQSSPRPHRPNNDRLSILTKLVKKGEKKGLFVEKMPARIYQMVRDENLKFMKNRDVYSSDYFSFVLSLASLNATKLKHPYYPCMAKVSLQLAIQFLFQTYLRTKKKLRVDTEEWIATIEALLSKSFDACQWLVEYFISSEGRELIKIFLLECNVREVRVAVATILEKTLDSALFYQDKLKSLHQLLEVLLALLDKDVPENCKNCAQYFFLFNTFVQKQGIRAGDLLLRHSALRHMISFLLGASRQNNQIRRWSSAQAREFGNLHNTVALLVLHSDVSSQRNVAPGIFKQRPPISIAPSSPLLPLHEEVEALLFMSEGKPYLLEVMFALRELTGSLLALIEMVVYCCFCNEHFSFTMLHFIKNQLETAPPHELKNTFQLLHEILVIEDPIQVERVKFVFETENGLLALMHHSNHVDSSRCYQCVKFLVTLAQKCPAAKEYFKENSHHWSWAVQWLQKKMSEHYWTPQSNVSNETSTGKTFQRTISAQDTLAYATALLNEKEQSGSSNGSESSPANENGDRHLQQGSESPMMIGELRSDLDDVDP", "summary_of_the_method": "as §1"}, "[3]": {"target": "T2, USP25 (UniProt Q9UHP3)", "T2 sequence (whole entry)": "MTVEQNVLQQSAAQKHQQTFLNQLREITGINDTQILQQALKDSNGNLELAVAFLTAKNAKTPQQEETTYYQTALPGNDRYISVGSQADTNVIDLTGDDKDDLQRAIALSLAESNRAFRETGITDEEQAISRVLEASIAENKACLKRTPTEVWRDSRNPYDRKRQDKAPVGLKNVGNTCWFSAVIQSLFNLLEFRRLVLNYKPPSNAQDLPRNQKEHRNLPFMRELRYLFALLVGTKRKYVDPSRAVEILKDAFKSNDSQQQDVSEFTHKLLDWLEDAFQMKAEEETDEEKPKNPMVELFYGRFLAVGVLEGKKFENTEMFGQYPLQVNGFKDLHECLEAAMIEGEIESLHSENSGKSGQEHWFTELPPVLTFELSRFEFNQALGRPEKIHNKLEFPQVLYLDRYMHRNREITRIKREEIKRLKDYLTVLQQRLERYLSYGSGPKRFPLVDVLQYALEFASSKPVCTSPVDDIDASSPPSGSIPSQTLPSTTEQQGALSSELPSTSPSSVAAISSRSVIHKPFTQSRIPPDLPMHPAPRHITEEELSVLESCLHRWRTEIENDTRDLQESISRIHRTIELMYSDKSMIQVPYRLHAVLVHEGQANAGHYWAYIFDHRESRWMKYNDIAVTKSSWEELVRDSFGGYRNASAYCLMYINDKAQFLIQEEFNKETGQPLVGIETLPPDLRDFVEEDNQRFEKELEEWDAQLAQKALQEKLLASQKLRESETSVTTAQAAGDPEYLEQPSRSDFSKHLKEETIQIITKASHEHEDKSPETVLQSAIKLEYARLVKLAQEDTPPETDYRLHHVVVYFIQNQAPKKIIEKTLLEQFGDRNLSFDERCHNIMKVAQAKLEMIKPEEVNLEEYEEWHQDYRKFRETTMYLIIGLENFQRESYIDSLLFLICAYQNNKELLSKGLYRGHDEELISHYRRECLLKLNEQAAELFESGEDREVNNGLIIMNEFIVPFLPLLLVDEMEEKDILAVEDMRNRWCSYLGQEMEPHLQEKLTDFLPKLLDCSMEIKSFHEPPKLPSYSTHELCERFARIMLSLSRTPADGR", "summary_of_the_method": "as §1"}, "[4]": {"target": "T3, USP28 (UniProt Q96RU2)", "T3 sequence (whole entry)": "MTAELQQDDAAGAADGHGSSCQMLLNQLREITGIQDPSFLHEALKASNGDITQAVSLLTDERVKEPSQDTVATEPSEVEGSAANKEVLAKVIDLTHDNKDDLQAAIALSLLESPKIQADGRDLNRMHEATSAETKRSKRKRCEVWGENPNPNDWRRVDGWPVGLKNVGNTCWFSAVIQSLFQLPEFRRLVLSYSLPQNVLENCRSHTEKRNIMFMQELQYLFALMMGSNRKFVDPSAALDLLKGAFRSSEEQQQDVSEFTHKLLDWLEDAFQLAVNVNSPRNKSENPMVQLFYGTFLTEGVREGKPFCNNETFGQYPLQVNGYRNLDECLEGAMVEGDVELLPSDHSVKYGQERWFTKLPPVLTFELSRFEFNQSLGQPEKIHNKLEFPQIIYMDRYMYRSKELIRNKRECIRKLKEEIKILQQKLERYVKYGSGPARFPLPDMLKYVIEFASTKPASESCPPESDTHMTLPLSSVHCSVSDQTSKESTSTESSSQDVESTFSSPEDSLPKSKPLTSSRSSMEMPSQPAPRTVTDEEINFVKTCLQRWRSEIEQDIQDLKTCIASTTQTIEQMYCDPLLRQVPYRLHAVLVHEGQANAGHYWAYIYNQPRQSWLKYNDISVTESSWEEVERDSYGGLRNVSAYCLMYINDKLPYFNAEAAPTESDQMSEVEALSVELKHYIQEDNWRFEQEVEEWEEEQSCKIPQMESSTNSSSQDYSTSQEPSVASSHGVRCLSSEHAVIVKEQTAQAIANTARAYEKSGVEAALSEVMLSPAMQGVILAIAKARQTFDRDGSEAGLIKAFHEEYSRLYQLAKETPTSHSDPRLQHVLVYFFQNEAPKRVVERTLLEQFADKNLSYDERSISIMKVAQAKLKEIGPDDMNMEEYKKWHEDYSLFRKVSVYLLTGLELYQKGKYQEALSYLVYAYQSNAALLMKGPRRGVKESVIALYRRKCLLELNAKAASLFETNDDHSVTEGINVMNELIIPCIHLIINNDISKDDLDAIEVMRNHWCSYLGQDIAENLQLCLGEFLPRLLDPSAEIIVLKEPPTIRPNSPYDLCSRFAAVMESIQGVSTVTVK", "summary_of_the_method": "as §1"}},
  "note": "A number with no mark means an inactive call.",
  "data": [
    {"smiles": "O=C(CCl)Nc1nc(-c2cccs2)cs1", "values": [
      {"measurement": "log2 ratio of Biotin-Ahx-Ub-VS probe labelling", "setting": "[1]", "value": -0.517},
      {"measurement": "log2 ratio of Biotin-Ahx-Ub-VS probe labelling", "setting": "[2]", "value": "-1.48 (active)"},
      {"measurement": "log2 ratio of Biotin-Ahx-Ub-VS probe labelling", "setting": "[3]", "value": -0.387},
      {"measurement": "log2 ratio of Biotin-Ahx-Ub-VS probe labelling", "setting": "[4]", "value": -0.678}
    ]}
  ]
}
